The supplement of paper PMC7156485

The molecules below were run on HCC1569 (assay: cell number relative to DMSO (% of DMSO); higher = more cells (less growth inhibition / toxicity)). Conditions: concentration: 10 µM; 24 h.
Summary of the method: (§1)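 Using 384-well plates with 800 cells per well in RPMI plus 10% FBS, HCC1569 and TDF cells were exposed to compounds at 10 µM, in triplicate, for 24 h at 37 °C. Imaging of six fields per well at ×10 followed H1.0 and DAPI staining. The reported quantity, H1.0 nuclear intensity or cell number, is a median of replicates given as percent of the plate control, and HCC1569 values were smoothed for positional effects.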
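Also: TDF denotes transformed human dermal fibroblasts of mesenchymal origin.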

**Q.** `Cl.Cl.Cl.NCCC1CCCC(CCN)N1` (configuration not stated) [MDL 26,630 trihydrochloride] was tested. Which cell number did it give?
**A.** 104

**Q.** `CSc1nc2ccc3nc(NC(=O)C(c4ccccc4)c4ccccc4)sc3c2s1` was tested. Which cell number did it give?
**A.** 103

**Q.** `COc1cc2ncnc(N3CCN(C(=O)Nc4ccc(Oc5ccccc5)cc4)CC3)c2cc1OC` [PDGF Receptor Tyrosine Kinase Inhibitor III] was tested. Which cell number did it give?
**A.** 72.2

**Q.** How did the cell number turn out when `Cc1cc(C(C)(C)C)c(O)c(C)c1CC1=NCCN1.Cl` [Oxymetazoline hydrochloride] was run?
**A.** 104

**Q.** For `CN(Cc1cc(Br)cc(Br)c1N)C1CCCCC1` [Bromhexine], which cell number is on record?
**A.** 98.8

**Q.** With `CCCCCCCCCCCCCCCCCCCCC(=O)O` [Heneicosanoic acid] as the molecule, how does the cell number read?
**A.** 102

Each molecule was assayed on TDF in the same assay as above. Conditions: concentration: 10 µM; 24 h.
Summary of the method: as §1

**Q.** For `O=C(C=Cc1ccc(O)cc1)CC(=O)C=Cc1ccc(O)cc1` [Bis demethoxycurcumin], which cell number is on record?
**A.** 95.1

**Q.** For `CN1CCN(C2Cc3ccccc3Sc3ccc(Cl)cc32)CC1.O=C(O)C=CC(=O)O` (configuration not stated), which cell number is on record?
**A.** 104

**Q.** With `CNc1cc(NS(=O)(=O)c2ccc(N)cc2)nc(NC)n1.Cl.Cl` [Ro 04-6790 dihydrochoride] as the molecule, how does the cell number read?
**A.** 108

**Q.** With `O=C(/C=C/c1cccnc1)NCCCCC1CCN(C(=O)c2ccccc2)CC1` as the molecule, how does the cell number read?
**A.** 107

**Q.** `C=CCn1c(=O)c2c(nc(-c3ccc(S(=O)(=O)O)cc3)n2C)n(C)c1=O` [1-Allyl-3,7-dimethyl-8-p-sulfophenylxanthine] was tested. Which cell number did it give?
**A.** 108

**Q.** With `O=c1c(-c2ccc(O)cc2)coc2cc(OC3OC(CO)C(O)C(O)C3O)cc(O)c12` (configuration not stated) [Genistin] as the molecule, how does the cell number read?
**A.** 104
